From PubChem BioAssay
Only some compounds are listed: those with a hit (about 15% of all), similar ones and a draw of the others.
12-LOX inh: inhibitors of human 12S-lipoxygenase ALOX12 | P18054 | AID 1671190 | Potency, µM (highest dose often 108 µM), for inactives: at the highest dose activity change, negative = inhibition, most hits filed as inhibitors | hit rate 1.1% among 580,000 | purified 12hLO, xylenol orange hydroperoxide absorbance
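Purified human 12hLO at 150 nM in 25 mM Hepes, 0.01% Triton X-100, pH 7.0, preincubated 15 min at room temperature with compound. Reaction started with 40 uM arachidonic acid, 30 min at room temperature. Hydroperoxide measured by Fe-xylenol orange, 573/405 nm absorbance ratio.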
VP16 counter: counter-screen for ROR gamma inhibitors: Gal4-VP16 reporter | Drosophila S2 Gal4-VP16 UAS-luciferase, luminescence, 20 h | Potency, µM (top dose mostly 53.6 µM), for the others: at the top dose activity, negative = inhibition, actives largely listed as inhibitors | hit rate 3.5% among 310,000 | AID 2546;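 further: Gal4-VP16 expression switched on by copper sulfate through the metallothionein promoter; nearly all actives have a fitted effect of over 50% in size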
TDP1 cell noCPT: qHTS for Inhibitors of human tyrosyl-DNA phosphodiesterase 1 (TDP1): qHTS in cells in absence of CPT | DT40 Tdp1-/- hTDP1 cells, no CPT, ATP luminescence, 48 h | Potency, µM (doses to about 46.2 µM), without a hit: at the highest dose activity change, negative = growth inhibition, hits mostly inhibitors | hit rate 15% among 420,000; further: nearly all actives have a fitted effect of over 55% in size
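Cells were dispensed at 400 per well, compounds added by pin tool, plates incubated ≥48 hr at 37 °C, then CellTiter-Glo added for 30 min at room temperature before luminescence reading. Line: DT40 Tdp1-/- complemented with hTDP1; camptothecin omitted.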
ELG1 repair inh: ELG1-dependent DNA repair inhibition. HEK293T ELG1-luciferase reporter, luminescence, 16 h; DNA damage induced by 5-fluorouridine. Potency, µM (series often up to 46.1 µM), for inactives: at the top dose activity change, negative = inhibition, usual class: inhibitors. hit rate 2.3% among 330,000. AID 504467; further: nearly all actives have a fitted effect of over 55% in size
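Overnight (16 hr) co-exposure of 2,000 cells/well to 5-fluorouridine and compound at 37 °C preceded detection. Luciferase was quantified via ONE-Glo luminescence; loss of signal denotes inhibition.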
RORg inh: blocks mouse ROR gamma transcriptional activity. Drosophila S2 Gal4-RORgamma UAS-luciferase reporter, 20 h. Potency, µM (top dose mostly 53.6 µM), inactives show at the highest dose activity change, negative = inhibition, hits mostly inhibitors. hit rate 5.4% among 310,000; further: nearly all actives have a fitted effect of over 60% in size
Target sequence (P51450 whole entry, looked up, the tested form may be a part): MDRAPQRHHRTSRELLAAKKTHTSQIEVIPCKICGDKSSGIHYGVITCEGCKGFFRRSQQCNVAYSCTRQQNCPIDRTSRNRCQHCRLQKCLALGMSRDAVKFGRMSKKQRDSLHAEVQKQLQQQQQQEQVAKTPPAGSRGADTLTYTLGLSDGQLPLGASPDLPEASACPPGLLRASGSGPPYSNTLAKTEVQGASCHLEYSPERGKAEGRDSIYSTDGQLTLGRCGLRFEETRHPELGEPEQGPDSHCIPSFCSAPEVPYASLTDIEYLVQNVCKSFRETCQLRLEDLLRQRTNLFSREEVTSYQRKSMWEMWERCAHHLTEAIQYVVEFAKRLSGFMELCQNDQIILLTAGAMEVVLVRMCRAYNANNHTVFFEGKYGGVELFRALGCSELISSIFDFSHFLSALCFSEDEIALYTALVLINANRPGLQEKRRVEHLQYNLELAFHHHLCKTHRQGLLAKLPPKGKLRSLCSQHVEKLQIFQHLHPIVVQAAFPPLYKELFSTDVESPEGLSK
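Luciferase reporter read in Schneider cells carrying Gal4-RORγ (mouse) and UAS-Photinus luciferase; cells given compound 1 h before 700 uM copper sulfate induction, then incubated 20 h at ambient temperature.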
DT40 TDP1 CPT: DT40-hTDP1 cell growth loss with CPT | chicken DT40 Tdp1-/-;hTDP1 cells + 20 nM CPT, ATP luminescence, 48 h | Potency, µM (titrated, usually from 46.2 µM), for inactives: top-dose activity change, negative = growth inhibition, most hits filed as inhibitors | AID 686979 | hit rate 12% among 420,000; further: nearly all actives have a fitted effect of over 55% in size
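Chicken DT40 Tdp1-/- cells stably complemented with human TDP1 were seeded at 400 cells/well in medium containing 20 nM camptothecin, exposed to pin-transferred compounds, and grown at 37 °C for at least 48 hr. Viability was read as ATP luminescence.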
Active calls of the source: *; ? = inconclusive; . = not tested or not shown; ! = a repeat was not active; [ ] = remark or other dose. The call rests on the fitted dose curve; in most records, active means well fitted curve in the direction sought with a large enough effect; inconclusive means small, poorly fitted or top-dose-only effect, or another doubt; inactive means no such curve, though single readings can be large; an effect the other way counts as inactive or inconclusive. On the % scale 0 is the no-effect control and ±100 the full control effect; potency means the concentration at half of the fitted maximal effect.

SMILES	12-LOX inh	VP16 counter	TDP1 cell noCPT	ELG1 repair inh	RORg inh	DT40 TDP1 CPT
COc1ccc(C2C=C(c3ccccc3)Nc3nc(NC(=O)c4cccc([N+](=O)[O-])c4)nn32)cc1 (stereo not drawn)	0%	.	?	.	.	?
N#Cc1nc(COc2ccccc2)oc1NCc1ccccc1Cl	-19%	.	.	.	.	.
Oc1ccc2ccccc2c1C=NNc1ccccn1	-16%	.	4.6µM*	.	.	3.3µM*
CCCc1cc(=O)[nH]c(SCc2nc(-c3cccc(OC)c3)no2)n1	-34%	.	.	.	.	.
Cc1ccc(CN2C(=O)C(F)(F)Oc3ccc(C)cc32)cc1	-3%	.	-2%	.	.	-6%
COc1ccc(-c2csc(N(CCCN3CCOCC3)C(=O)c3ccco3)n2)cc1	?	-11%	16µM*	16µM*	7%	18µM*
CCCc1ccc(C2C3=C(CC(C)(C)CC3=O)NC3=C2C(=O)c2ccccc23)cc1 (stereo not drawn)	25µM*!	-7%	16µM*	-11%	-17%	21µM*
Cc1cc(C)cc(OCC(=O)Nc2cccc(-c3nc4ncccc4o3)c2)c1	8%[57.4 µM]	-2%	21µM*	12µM*	28%	23µM*
CSCC(=O)N[C@H]1CN(Cc2cn(CCO)nc2C)C[C@@H]1C1CC1	5%	.	.	.	.	.
CCOc1ccc(OCC)c(NC(=O)Nc2ccc(F)cc2F)c1	2%	.	.	.	.	.
O=C(c1ccccc1F)N1CCC2(CC1)CC(OCC1CC1)CCO2 (stereo not drawn)	36%	.	.	.	.	.
O=S(=O)(NC1CCN(S(=O)(=O)c2c(Cl)cccc2Cl)CC1)c1cccs1	-1%	.	.	.	.	.
CCOC(=O)CNC(=O)CSc1nc(Cc2cccs2)nc2ccccc12	13%	-1%	?	-5%	-7%	?
Cc1ccc(C(c2c(C)n(C)n(-c3ccccc3)c2=O)c2c(C)n(C)n(-c3ccccc3)c2=O)s1	-6%	7.1µM*	?	23µM*	4.5µM*	-16%
CCCc1nnc(NC(=O)c2cc(-c3ccc4c(c3)OCCO4)on2)s1	5%	.	.	.	.	.
O=C(NC(CC1=CCCCC1)c1ccccc1)C(F)(F)F (stereo not drawn)	1%	.	.	.	.	.
COc1ccc(C2=NOC(C(=O)N3CCN(c4ccc(F)cc4)CC3)C2)cc1OC (stereo not drawn)	-14%	.	.	.	.	.
Cc1ccc(Cl)c(NC(=O)COC(=O)c2ccccc2C(=O)c2ccc(Cl)c([N+](=O)[O-])c2)c1Cl	-7%	-4%	10µM*	18µM*	?	-103%
C1CC(c2noc(C34CC5CC(CC(C5)C3)C4)n2)CO1 (stereo not drawn)	0%	.	.	.	.	.
Cc1cc(Cl)c(S(=O)(=O)N2CCSCC2)cc1OCC(=O)NC1CCCCC1	10%	11%	18µM*	9.2µM*	43%	16µM*
Cc1ccc(CNc2oc(-c3ccc(S(=O)(=O)N4CCc5ccccc5C4)cc3)nc2C#N)cc1	15%	.	.	.	.	.
OC(CNCc1ccco1)COc1ccccc1 (stereo not drawn)	441%	-2%	-41%	5%	16%	1.2µM*
COc1cccc(CN2CCC(Cc3ncc(C)n3Cc3ccccc3)C2)c1 (stereo not drawn)	81%	.	.	.	.	.
O=C(NC[C@H]1O[C@H](Cc2cc(COc3ccccc3)on2)CC[C@@H]1O)Nc1ccc(F)cc1	-18%	.	.	.	.	.
COc1ccc(CNc2nc(C)c([N+](=O)[O-])c(C)c2C#N)cc1	-4%	-6%	?	-13%	-21%	18µM*
CC(C)c1ccc(NC(=O)CSc2nc(=O)[nH]c3c2CCCC3)cc1	-6%	.	21µM*	-17%	.	?
